Test results published in PubChem BioAssay (EPA / NIEHS).
“And” between values parts separate entries of the source, which are not always exact repeats. Equal values may be shown once. Inconclusive results are not listed. The source made the active and inactive calls. How the source made its calls, unless noted: active means hit-call score of the fitted dose curve at least 0.9, where 1 is the maximum; inactive means score below 0.9.

Tests used:
[1] = read-out: Macrophage colony-stimulating factor (MCSF), CSF1 (gene 1435); assay: BSK_IMphg_MCSF: BioMAP Diversity Plus: IMphg Assay for Macrophage colony-stimulating factor (MCSF) Biomarker Activity (AID 2284293); conditions: primary human endothelial cells with macrophages
In short: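 Co-culture of human venular endothelial cells and macrophages, 24 hours of chemical exposure. M-CSF quantified by ELISA, with parallel SRB total-protein staining for cytotoxicity; activity fitted relative to DMSO.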

[2] = read-out: Interleukin-10 (IL10), IL10 (gene 3586); assay: BSK_IMphg_IL10: BioMAP Diversity Plus: IMphg Assay for Interleukin-10 (IL10) Biomarker Activity (AID 2284294); conditions: primary human endothelial cells with macrophages
In short: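 Human venular endothelial cells cocultured with macrophages, dosed 24 h; IL-10 measured by ELISA, activity relative to DMSO. Cytotoxicity assessed in parallel cultures by sulforhodamine B total-protein staining.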

[3] = BSK_IMphg_SRB.Mphg: Macrophage Viability Assessment in the BioMAP Diversity Plus: IMphg Assay (AID 2284295); conditions: primary human endothelial cells with macrophages
In short: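 Venular endothelial cells co-cultured with macrophages, read 24 h after dosing. Total protein measured by 0.1% SRB staining after 10% TCA fixation, absorbance at 560 nm. Fitted in positive direction against DMSO baseline.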

TTR (gene 7276) = assay: CCTE_GLTED_hTTR_0.5uM: CCTE's human Transthyretin (hTTR) Inhibition Assay, with 0.5uM TTR, Great Lakes Toxicology and Ecology Division (GLTED) Lab (AID 2284320)
In short: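 Cell-free displacement assay in which human TTR at 0.5 uM was incubated with test chemical for 2 h. Displacement of the ANSA probe was read by fluorescence at 380 nm excitation/475 nm emission. Loss of signal was fitted in the positive direction versus DMSO.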

[4] = CCTE_Padilla_ZF_Score.Craniofacial: CCTE's 144 Hour Post-fertilization zebrafish Assay Score for Craniofacial Malformation, Padilla Lab (AID 2284405)
In short: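 Wild-type zebrafish embryos (with chorions), one per well in 10% Hanks', were dosed at 6–8 hpf in sealed plates and kept at 26C. They were rinsed at 5 dpf. At 6 dpf two blinded assessors scored craniofacial malformations by brightfield stereomicroscopy.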

[5] = CCTE_Padilla_ZF_Score.Edema: CCTE's 144 Hour Post-fertilization zebrafish Assay Score for Edema Malformation, Padilla Lab (AID 2284406)
In short: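 Wild-type zebrafish embryos, one per well in Hanks' solution, dosed at 6-8 hpf, sealed and reared at 26C on a 14:10 h cycle; rinsed on 5 dpf. At 6 dpf, blinded assessors scored edema by stereomicroscopy.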

[6] = CCTE_Padilla_ZF_Score.Spine: CCTE's 144 Hour Post-fertilization zebrafish Assay Score for Spine Malformation, Padilla Lab (AID 2284407)
In short: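 Wild-type zebrafish embryos, one per well in Hanks' solution, dosed at 6–8 hpf in sealed plates at 26C, 14:10 h light:dark; rinsed at 5 dpf. Two blinded assessors scored spinal defects by stereomicroscopy at 6 dpf; fitted versus DMSO.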

[7] = CCTE_Padilla_ZF_Score.Swim_bladder: CCTE's 144 Hour Post-fertilization zebrafish Assay Score for Swim Bladder Malformation, Padilla Lab (AID 2284408)
In short: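 Wild-type zebrafish embryos, one per well in 10% Hanks', dosed at 6–8 hpf, sealed, reared at 26C and rinsed at 5 dpf. Blinded assessors scored uninflated swim bladder by stereomicroscopy at 6 dpf, relative to DMSO.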

[8] = CCTE_Padilla_ZF_Score.Position: CCTE's 144 Hour Post-fertilization zebrafish Assay Score for Position, Padilla Lab (AID 2284409)
In short: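 Wild-type zebrafish embryos (with chorions) exposed singly from 6–8 hpf in sealed wells of Hanks' solution at 26C, rinsed at 5 dpf. At 6 dpf, blinded assessors scored abnormal water-column position by brightfield stereomicroscopy, relative to DMSO.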

[9] = CCTE_Padilla_ZF_Score.Living: CCTE's 144 Hour Post-fertilization zebrafish Assay Score for Viability, Padilla Lab (AID 2284410);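 further: larval death at 6 dpf judged by absent heartbeat or coagulation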
In short: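 Wild-type zebrafish embryos were exposed singly from 6–8 hpf in sealed wells of Hanks' solution at 26C, then rinsed at 5 dpf. At 6 dpf, blinded assessors scored mortality (no heartbeat or coagulation) by stereomicroscopy, fitted against DMSO.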

[10] = CCTE_Padilla_ZF_Score.Tail: CCTE's 144 Hour Post-fertilization zebrafish Assay Score for Tail Malformation, Padilla Lab (AID 2284414)
In short: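 Wild-type zebrafish embryos, one per well in 200 uL 10% Hanks', dosed at 6-8 hpf, sealed, and kept at 26 C on a 14:10 h light cycle. Chemical was rinsed out at 5 dpf. Blinded brightfield scoring of tail defects followed at 6 dpf.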

[11] = CCTE_Padilla_ZF_Score.Blood_pooling: CCTE's 144 Hour Post-fertilization zebrafish Assay Score for Blood Pooling, Padilla Lab (AID 2284415)
In short: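 Wild-type outbred zebrafish embryos, one per well in 10% Hanks', exposed from 6–8 hpf in sealed plates at 26C on 14:10 h light:dark, rinsed at 5 dpf. Blinded stereomicroscope scoring of blood pooling at 6 dpf; gain-of-signal versus DMSO.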

[12] = CCTE_Padilla_ZF_Score.Any: CCTE's 144 Hour Post-fertilization zebrafish Assay Score for Any Mortality or Malformation, Padilla Lab (AID 2284416)
In short: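 Wild-type zebrafish embryos with chorions, one per well in 10% Hanks' from 6–8 hpf, dosed in sealed plates at 26 C, 14:10 h light:dark; rinsed at 5 dpf; blinded scoring at 6 dpf for death or malformation, versus DMSO.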

[13] = target: human CYP2D6, CYP2D6 (gene 1565) (UniProt P10635); assay: NVS_ADME_hCYP2D6: NovaScreen (NVS) CYP450-related Enzyme Activity (ADME) Assay for human CYP2D6 (AID 2283107; active means hit-call score of the fitted dose curve at least 0.9, where 1 is the maximum)
Sequence of human CYP2D6, CYP2D6 (gene 1565) (P10635 whole entry, looked up): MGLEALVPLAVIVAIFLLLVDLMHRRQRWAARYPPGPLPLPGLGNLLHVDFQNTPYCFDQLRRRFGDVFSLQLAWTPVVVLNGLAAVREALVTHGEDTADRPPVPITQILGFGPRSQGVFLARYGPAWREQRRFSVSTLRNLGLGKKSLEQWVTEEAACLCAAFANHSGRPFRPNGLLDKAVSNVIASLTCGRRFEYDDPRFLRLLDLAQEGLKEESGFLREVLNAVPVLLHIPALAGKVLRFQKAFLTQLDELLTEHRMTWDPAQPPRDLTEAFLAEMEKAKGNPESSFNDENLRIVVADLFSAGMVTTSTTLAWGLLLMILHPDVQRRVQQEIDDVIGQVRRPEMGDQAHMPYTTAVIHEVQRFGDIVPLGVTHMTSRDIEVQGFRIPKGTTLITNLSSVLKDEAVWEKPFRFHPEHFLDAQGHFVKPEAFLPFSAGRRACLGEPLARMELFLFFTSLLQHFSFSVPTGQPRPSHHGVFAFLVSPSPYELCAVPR
In short: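 Compounds were first tested in duplicate at 10 uM against recombinant enzyme produced in insect cells, with substrate turnover measured by fluorescence after 1 hour. Decreased signal, referenced to acetonitrile vehicle, was taken as reduced enzyme activity. Active chemicals went on to concentration-response testing.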

[14] = target: human Esterase Plasma (ES), BCHE (gene 590) (UniProt P06276); assay: NVS_ENZ_hES: NovaScreen (NVS) Enzymatic Assay for human Esterase Plasma (ES) (AID 2283157; active means hit-call score of the fitted dose curve at least 0.9, where 1 is the maximum)
Sequence of human Esterase Plasma (ES), BCHE (gene 590) (P06276 whole entry, looked up): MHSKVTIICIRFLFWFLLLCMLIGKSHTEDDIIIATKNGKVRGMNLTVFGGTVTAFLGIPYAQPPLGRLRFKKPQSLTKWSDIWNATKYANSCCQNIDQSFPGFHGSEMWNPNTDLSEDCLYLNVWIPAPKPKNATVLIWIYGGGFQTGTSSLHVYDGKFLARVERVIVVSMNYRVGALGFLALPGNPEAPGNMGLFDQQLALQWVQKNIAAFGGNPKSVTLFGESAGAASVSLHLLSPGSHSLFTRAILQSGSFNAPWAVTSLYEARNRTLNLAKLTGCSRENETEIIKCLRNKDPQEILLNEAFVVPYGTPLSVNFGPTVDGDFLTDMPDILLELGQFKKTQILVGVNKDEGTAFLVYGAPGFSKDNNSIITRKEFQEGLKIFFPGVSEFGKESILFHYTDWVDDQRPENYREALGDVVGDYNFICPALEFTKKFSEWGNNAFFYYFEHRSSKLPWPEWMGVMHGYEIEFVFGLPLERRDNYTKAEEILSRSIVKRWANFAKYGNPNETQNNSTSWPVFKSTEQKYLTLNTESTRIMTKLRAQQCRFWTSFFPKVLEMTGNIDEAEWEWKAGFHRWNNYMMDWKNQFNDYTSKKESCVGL
In short: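 Cell-free enzyme assay using esterase extracted from human plasma; colorimetric absorbance read 0.25 hour after dosing. Single-concentration duplicate screen at 25 uM, then concentration-response up to 50 uM; loss of signal scored against DMSO baseline.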

[15] = target: guinea pig Opioid, Kappa 1 Receptor (OpiateK), OPRK1 (gene 100135587) (UniProt P41144); assay: NVS_GPCR_gOpiateK: NovaScreen (NVS) G Protein-Coupled Receptor Assay for guinea pig Opioid, Kappa 1 Receptor (OpiateK) (AID 2283252; active means hit-call score of the fitted dose curve at least 0.9, where 1 is the maximum;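 further: radioligand displacement from kappa opioid receptor in guinea pig cerebellar membranes; active means reduced radioligand binding relative to DMSO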)
Sequence of guinea pig Opioid, Kappa 1 Receptor (OpiateK), OPRK1 (gene 100135587) (P41144 whole entry, looked up): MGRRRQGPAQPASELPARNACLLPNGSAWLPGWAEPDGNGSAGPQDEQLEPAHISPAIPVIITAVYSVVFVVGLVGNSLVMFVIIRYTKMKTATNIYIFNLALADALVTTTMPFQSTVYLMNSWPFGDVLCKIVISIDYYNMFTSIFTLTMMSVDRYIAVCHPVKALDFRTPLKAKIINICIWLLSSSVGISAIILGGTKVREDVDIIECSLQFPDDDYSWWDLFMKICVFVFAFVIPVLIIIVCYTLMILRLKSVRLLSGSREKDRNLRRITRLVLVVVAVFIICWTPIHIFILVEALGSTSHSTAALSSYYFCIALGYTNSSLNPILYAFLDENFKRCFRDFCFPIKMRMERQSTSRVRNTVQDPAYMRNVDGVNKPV
In short: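 Guinea pig cerebellar membranes were incubated with a radioligand for 2 h after compound addition; bound radioactivity was read by filter-based scintillation counting. Loss of specific binding relative to DMSO baseline defined activity; primary screen at 25 uM in duplicate.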

[16] = target: rat Adrenergic Receptor, Alpha 2 (Adra2), Non-selective Binding, Adra2a (gene 25083) (UniProt P22909); assay: NVS_GPCR_rAdra2_NonSelective: NovaScreen (NVS) G Protein-Coupled Receptor Assay for rat Adrenergic Receptor, Alpha 2 (Adra2), Non-selective Binding (AID 2283299; active means hit-call score of the fitted dose curve at least 0.9, where 1 is the maximum)
Sequence of rat Adrenergic Receptor, Alpha 2 (Adra2), Non-selective Binding, Adra2a (gene 25083) (P22909 whole entry, looked up): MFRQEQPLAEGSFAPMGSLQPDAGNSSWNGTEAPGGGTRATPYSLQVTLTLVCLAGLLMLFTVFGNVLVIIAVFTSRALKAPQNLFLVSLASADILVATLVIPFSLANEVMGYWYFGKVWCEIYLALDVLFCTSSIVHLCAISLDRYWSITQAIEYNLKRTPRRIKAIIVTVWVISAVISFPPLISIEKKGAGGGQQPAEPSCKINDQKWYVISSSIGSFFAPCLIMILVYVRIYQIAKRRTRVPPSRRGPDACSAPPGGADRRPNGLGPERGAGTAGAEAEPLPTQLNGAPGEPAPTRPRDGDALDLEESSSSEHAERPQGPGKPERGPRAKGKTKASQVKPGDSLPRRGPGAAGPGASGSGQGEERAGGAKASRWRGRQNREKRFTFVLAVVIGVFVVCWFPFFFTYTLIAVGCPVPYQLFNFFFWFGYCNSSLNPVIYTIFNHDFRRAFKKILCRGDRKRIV
In short: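 Rat cortical membranes, radioligand competitive displacement read by filter-based scintillation counting 1.25 hours after dosing. Primary screen in duplicate at 25 uM; actives followed up in concentration series.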

[17] = target: Sodium channel protein type 1 subunit alpha (Rattus norvegicus) (UniProt P04774); assay: NVS_IC_rNaCh_site2: NovaScreen (NVS) Ion Channel Assay for rat Sodium Channel, Site 2 (NaCh) (AID 2283322; active means hit-call score of the fitted dose curve at least 0.9, where 1 is the maximum;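 further: hit means loss of radioligand binding signal relative to DMSO so AC50 marks displacement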)
In short: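 Membranes: rat forebrain. Format: competitive radioligand displacement, filter separation, scintillation readout, 1 h exposure. Primary screen in duplicate at 25 uM; actives retested in concentration series.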

[18] = target: guinea pig Sigma Receptor, Non-selective Binding, SIGMAR1 (gene 100135589) (UniProt Q60492); assay: NVS_OR_gSIGMA_NonSelective: NovaScreen (NVS) Nuclear Receptor Binding Assay for guinea pig Sigma Receptor, Non-selective Binding (AID 2283367; active means hit-call score of the fitted dose curve at least 0.9, where 1 is the maximum)
Sequence of guinea pig Sigma Receptor, Non-selective Binding, SIGMAR1 (gene 100135589) (Q60492 whole entry, looked up): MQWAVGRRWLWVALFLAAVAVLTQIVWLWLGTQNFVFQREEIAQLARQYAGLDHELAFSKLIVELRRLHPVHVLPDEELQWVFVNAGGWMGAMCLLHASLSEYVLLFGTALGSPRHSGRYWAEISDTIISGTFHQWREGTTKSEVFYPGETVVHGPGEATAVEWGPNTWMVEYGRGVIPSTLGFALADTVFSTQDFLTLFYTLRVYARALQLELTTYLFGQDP
In short: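 Guinea pig brain membranes, cell-free radioligand binding; read 1 h after dosing by filter-based scintillation counting. Loss of signal vs DMSO baseline taken as displacement. Primary screen single concentration 25 uM in duplicate; actives retested in concentration series.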

[19] = test system: guinea pig Dopamine Transporter (DAT), gene 100714898; assay: NVS_TR_gDAT: NovaScreen (NVS) Transporter Assay for guinea pig Dopamine Transporter (DAT) (AID 2283369; active means hit-call score of the fitted dose curve at least 0.9, where 1 is the maximum;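 further: active compounds lower bound radioligand signal relative to DMSO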)
In short: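 Test chemicals were incubated 2 h with guinea pig striatal membranes and a radioligand; bound label was separated by filtration and counted. Screening ran at 25 uM, followed by concentration-response testing to a 50 uM maximum.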

Measured: AC50

OC(C(F)(F)F)(C(F)(F)F)C(O)(C(F)(F)F)C(F)(F)F
active: [1] 20 µM and 8.19 µM | [2] 23.6 µM and 21.1 µM | [3] 41.5 µM and 37.7 µM | TTR (gene 7276) 11 µM | [4] 2.57 µM | [5] 2.66 µM | [7] 2.66 µM | [9] 11.8 µM | [12] 2.21 µM
inactive: [6] | [8] | [10] | [11]

CN(C)CCC(c1ccc(Cl)cc1)c1ccccn1 (stereo not given)
active: [13] 5 µM | [14] 19.9 µM | [15] 12.7 µM | [16] 13.9 µM | [17] 3.21 µM | [18] 3.14 µM | [19] 3.05 µM
